Drawing on the supplement of paper PMC6555819, this text covers PBM binding z-score for seven sequences.

Common to all, as to assay: PBM binding z-score (relative to random genomic background probes); higher = stronger binding; sequences stand for … in GC…GCGATTGACAGCGTAGAATGAAGG
The subject of assay [1] is FXR:RXRa (NR concentration 270 nM, RXRa partner concentration 90 nM). An outline of the steps: (§1)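 On custom Agilent 4×180K arrays, double-stranded probes with 34-nt variable regions carried direct-repeat seeds, single-nucleotide variants, half-site ablations or random human genomic background. Ligand-free nuclear receptor dimers were applied for 1 h, and binding was read with antibodies against each partner (one per run). Binding z-scores come from regression-normalized fluorescence, with the random background probes as reference.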

Assay [2] concerns LXRa:RXRa (NR concentration 270 nM, RXRa partner concentration 90 nM). A digest of the protocol:
as §1

Assay [3] relates to LXRa homodimer (NR concentration 270 nM). An outline of the steps: as §1
Assay [4] deals with LXRb:RXRa (NR concentration 270 nM, RXRa partner concentration 90 nM). A digest of the protocol: as §1
In assay [5] the test system is LXRb homodimer (NR concentration 270 nM). An outline of the steps: as §1
The test system of assay [6] is PPARa:RXRa (NR concentration 270 nM, RXRa partner concentration 90 nM). An outline of the steps: as §1
For assay [7], the system named is PPARg:RXRa (NR concentration 180 nM, RXRa partner concentration 90 nM). A digest of the protocol:
as §1

For assay [8], the system named is PPARg:RXRa 270nM:90nM, anti-RXR (NR concentration 270 nM, RXRa partner concentration 90 nM). An outline of the steps: as §1
For assay [9], the system named is PPARg:RXRa 30nM:10nM, anti-RXR (NR concentration 30 nM, RXRa partner concentration 10 nM). A digest of the protocol:
as §1

For assay [10], the system named is PPARg:RXRa 90nM:30nM, anti-RXR (NR concentration 90 nM, RXRa partner concentration 30 nM). A digest of the protocol: as §1
The subject of assay [11] is PPARg:RXRa DBDmut IVT, anti-RXR (DBD mutation: RXRa K156A/R161A, NR concentration 270 nM, RXRa partner concentration 90 nM). An outline of the steps:
as §1

In assay [12] the test system is PPARg:RXRa IVT, anti-PPARg (NR concentration 270 nM, RXRa partner concentration 90 nM). An outline of the steps:
as §1

In assay [13] the test system is PPARg DBDmut:RXRa IVT, anti-PPARg (DBD mutation: PPARg1 K132A/R137A, NR concentration 270 nM, RXRa partner concentration 90 nM). An outline of the steps: as §1
The subject of assay [14] is PPARg DBDmut IVT, anti-PPARg (DBD mutation: PPARg1 K132A/R137A, NR concentration 270 nM). An outline of the steps: as §1
In assay [15] the test system is PPARg homodimer (NR concentration 180 nM). A digest of the protocol:
as §1

Assay [16] has as its system PXR:RXRa (NR concentration 270 nM, RXRa partner concentration 90 nM). A digest of the protocol:
as §1

For assay [17], the system named is PXR homodimer (NR concentration 270 nM). An outline of the steps: as §1
The subject of assay [18] is RARa:RXR (NR concentration 270 nM, RXRa partner concentration 90 nM). An outline of the steps:
as §1

Assay [19] has as its system RARa homodimer (NR concentration 270 nM). An outline of the steps: as §1
The subject of assay [20] is RARb:RXRa (NR concentration 270 nM, RXRa partner concentration 90 nM). A digest of the protocol: as §1

For the sequence AGTCAAAGTTCATCTAGGTAAAGTAAGATATGCT, the PBM binding z-score in assay [1] was 7.01; in [2], 5.97; in [3] it was 5.01; in [4], 4.24; in assay [5], 1.97; in [6], 5.14. Besides, the PBM binding z-score turned out to be 7.07 in [7]; 6.73 in assay [8]; 3.75 in assay [9]; 5.54 in [10]; 1.06 in assay [11]; 3.88 in assay [12]. Further, the PBM binding z-score in assay [13] came out at 1.43; in assay [14], 0.713; in assay [15], 3.61; in assay [16], 5.45; in assay [17], 7.79; in [18], 4.38. Also, the PBM binding z-score in [19] was 2.12; in assay [20], 5.22.
On to TAGCCTAGGTCATTCAGGGGCCCGTATAGAAAGC, for which the PBM binding z-score was found to be 4.76 in assay [1]; 3.93 in assay [2]; 0.791 in assay [3]; 2.54 in [4]; 0.963 in assay [5]; 3.52 in [6]. Moreover, the PBM binding z-score in assay [7] is 1.99; in assay [8] it was 2.34; in assay [9], 0.359; in assay [10] it was 1.44; in assay [11] it was 1.73; in assay [12] it was 2.64. Also, the PBM binding z-score was 0.467 in assay [13]; 0.786 in assay [14]; 1.25 in assay [15]; 2.01 in assay [16]; -0.334 in [17]; 2.84 in assay [18]. For the same sequence, the PBM binding z-score was -0.527 in [19] and 3.47 in assay [20].
Turning to AATACAGGGTCATCGTAGGCCAGAGTTCGCACAG, the PBM binding z-score in [1] was found to be 7.34; in [2] it was 6.57; in assay [3], 3.73; in assay [4] it was 4.63; in assay [5] it was 1.44; in [6], 5.93. For the same sequence, the PBM binding z-score stood at 7.18 in [7]; 6.46 in assay [8]; 2.9 in assay [9]; 5.18 in assay [10]; 2.96 in assay [11]; 4.45 in assay [12]. Besides, the PBM binding z-score in assay [13] was found to be 1.89; in [14], 1.85; in [15], 3.53; in assay [16], 5.76; in assay [17] it was 2.02; in [18] it was 5.59. In addition, the PBM binding z-score in [19] was 0.95; in [20] it was 4.33.
Regarding CTCGAAAGGTCGGTTTAGGTGAGTATACGGATAA, the PBM binding z-score was 2.13 in assay [1]; 1.54 in assay [2]; -0.093 in [3]; 1.7 in assay [4]; 0.329 in assay [5]; 2.44 in assay [6]. In addition, the PBM binding z-score in assay [7] was 0.282; in assay [8], 1.04; in assay [9], -0.0408; in [10] it was 0.683; in [11] it was 0.133; in assay [12] it was 0.896. Further, the PBM binding z-score is 0.666 in assay [13]; 0.13 in assay [14]; 1.29 in assay [15]; 1.51 in assay [16]; 0.344 in assay [17]; 1.64 in assay [18]. Besides, the PBM binding z-score is 0.736 in assay [19] and 2.66 in assay [20].
With ACTTACGAGTCAACGAGGTTATAGCACGCGTATA, the PBM binding z-score turned out to be 0.899 in assay [1]; 1.12 in assay [2]; 0.413 in assay [3]; 1.26 in [4]; 0.307 in [5]; 1.73 in assay [6]. Besides, the PBM binding z-score in assay [7] was 0.967; in assay [8], 0.553; in assay [9] it was 0.564; in assay [10] it was 0.254; in assay [11] it was -0.235; in assay [12] it was 0.267. Besides, the PBM binding z-score in assay [13] was 1.03; in assay [14], 0.64; in assay [15], 0.175; in [16], 1.51; in assay [17] it was 0.513; in [18], 1.68. In addition, the PBM binding z-score in assay [19] was -0.00172; in assay [20], 0.738.
As for GCTGCTAGGTCATCTGATGGTCAGCTAAAGCTCG, the PBM binding z-score in [1] came to 3.98; in [2] it was 3.02; in assay [3], 0.182; in [4], 2.03; in assay [5] it was 0.0879; in assay [6], 3.39. Besides, the PBM binding z-score in assay [7] was 1.96; in assay [8] it was 2.82; in assay [9] it was 0.263; in [10], 1.59; in [11], 3.87; in assay [12], 3.44. Moreover, the PBM binding z-score in assay [13] is -0.368; in assay [14], -0.142; in assay [15] it was 0.777; in assay [16], 1.71; in [17], -0.679; in [18], 2.64. Also, the figures for the PBM binding z-score in assay [19] and in assay [20] were -0.43 and 4.07, respectively.
Turning to TCTAGCGGGCCAGAGGGTCACTCAAGAGGTACGG, the PBM binding z-score in [1] is 0.839; in assay [2], 0.883; in [3], -0.748; in [4], 1.08; in assay [5], -1.43; in [6], 2.37. For the same sequence, the PBM binding z-score in [7] turned out to be 1.3; in assay [8] it was 2.42; in assay [9], 1.68; in assay [10], 2.48; in assay [11], 0.727; in assay [12], 0.801. Also, the PBM binding z-score in assay [13] was -0.857; in assay [14], -1.59; in assay [15] it was -0.0821; in [16], 1.64; in assay [17], -0.599; in [18], 2.17. Moreover, the PBM binding z-score in assay [19] is -0.431; in [20] it was 2.2.
